Measurements published in ChEMBL document CHEMBL3988442, “University of Dundee, Small-Polar-MMV Screening Library” (2021).
For some of these results: Potency and affinity values are given separately.

Columns and labels:
[1] = molecular target: Protein translocase subunit SecA (Escherichia coli (strain K12)) (UniProt P10408); assay: Assay to Identify E. coli SecA ATPase Inhibitors; format: functional; set-up: scale not given: direction of the effect not stated beside the values; conditions: 30 µM
[2] = molecular target: T1, Ubiquitin-activating enzyme e1, putative (Leishmania donovani (strain BPK282A1)) (UniProt E9BSI1); assay: Leishmania donovani Ubiquitin Activating Enzyme (LdE1); format: functional; set-up: scale not given: direction of the effect not stated beside the values; conditions: 30 µM
T1 sequence (whole entry): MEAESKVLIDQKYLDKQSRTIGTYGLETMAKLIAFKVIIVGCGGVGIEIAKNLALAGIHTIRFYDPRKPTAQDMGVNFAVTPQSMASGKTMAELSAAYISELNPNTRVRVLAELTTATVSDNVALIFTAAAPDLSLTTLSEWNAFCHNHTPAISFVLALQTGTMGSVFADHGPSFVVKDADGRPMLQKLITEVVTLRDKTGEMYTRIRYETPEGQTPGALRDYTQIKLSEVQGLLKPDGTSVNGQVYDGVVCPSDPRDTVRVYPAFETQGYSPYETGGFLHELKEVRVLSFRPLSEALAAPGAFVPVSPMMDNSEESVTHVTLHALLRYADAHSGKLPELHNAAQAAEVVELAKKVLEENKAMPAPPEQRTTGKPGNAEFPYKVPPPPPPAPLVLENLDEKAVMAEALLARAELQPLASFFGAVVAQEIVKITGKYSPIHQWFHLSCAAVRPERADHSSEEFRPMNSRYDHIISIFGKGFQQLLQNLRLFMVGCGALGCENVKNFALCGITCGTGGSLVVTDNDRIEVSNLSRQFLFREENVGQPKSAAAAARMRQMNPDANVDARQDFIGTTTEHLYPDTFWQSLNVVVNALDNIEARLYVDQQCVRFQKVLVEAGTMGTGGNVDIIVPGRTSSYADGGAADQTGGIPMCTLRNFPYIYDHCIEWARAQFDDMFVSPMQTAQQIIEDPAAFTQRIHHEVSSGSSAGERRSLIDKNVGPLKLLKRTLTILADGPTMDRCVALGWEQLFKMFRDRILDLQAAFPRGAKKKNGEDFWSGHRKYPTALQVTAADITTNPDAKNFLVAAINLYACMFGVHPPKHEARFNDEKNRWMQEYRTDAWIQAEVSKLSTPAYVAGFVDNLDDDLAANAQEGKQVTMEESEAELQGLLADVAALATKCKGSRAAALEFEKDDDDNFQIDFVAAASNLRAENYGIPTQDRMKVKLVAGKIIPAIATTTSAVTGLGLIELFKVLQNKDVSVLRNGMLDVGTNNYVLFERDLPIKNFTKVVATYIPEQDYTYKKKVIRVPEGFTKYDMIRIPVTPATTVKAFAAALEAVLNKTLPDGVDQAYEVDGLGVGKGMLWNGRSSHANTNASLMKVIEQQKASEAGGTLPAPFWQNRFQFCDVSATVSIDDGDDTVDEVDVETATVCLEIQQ

[3] = molecular target: AMP-activated protein kinase, AMPK (Homo sapiens) (UniProt P54646+O43741+P54619+Q9UGJ0+Q9Y478+Q13131+Q9UGI9); assay: AMP-dependent Kinase enzyme assay. An in vitro enzyme assay that detects ADP turnover that is directly proportional to AMPK activity. This uses naive AMPK that is activated during the assay with MK-8722; format: functional; set-up: scale not given: direction of the effect not stated beside the values; conditions: 30 µM
[4] = molecular target: Sialic acid-binding Ig-like lectin 9 (Homo sapiens) (UniProt Q9Y336); assay: Hs-Siglec9 ALPHAscreen SOP 20170721; set-up: scale not given: direction of the effect not stated beside the values; conditions: 10 µM
Trypanosoma cruzi = assay: Trypanosoma cruzi phosphomannomutase and mannose-1-phosphate guanylyltransferase assay; format: functional; set-up: scale not given: direction of the effect not stated beside the values; conditions: 10 µM
[5] = molecular target: T2, Arginase-2, mitochondrial (Homo sapiens) (UniProt P78540); assay: in vitro enzyme assay to detect the production of urea directly proportional to the activity of Arginase II; format: functional; set-up: scale not given: in the data most compounds retested in dose-response had high values
T2 sequence (whole entry): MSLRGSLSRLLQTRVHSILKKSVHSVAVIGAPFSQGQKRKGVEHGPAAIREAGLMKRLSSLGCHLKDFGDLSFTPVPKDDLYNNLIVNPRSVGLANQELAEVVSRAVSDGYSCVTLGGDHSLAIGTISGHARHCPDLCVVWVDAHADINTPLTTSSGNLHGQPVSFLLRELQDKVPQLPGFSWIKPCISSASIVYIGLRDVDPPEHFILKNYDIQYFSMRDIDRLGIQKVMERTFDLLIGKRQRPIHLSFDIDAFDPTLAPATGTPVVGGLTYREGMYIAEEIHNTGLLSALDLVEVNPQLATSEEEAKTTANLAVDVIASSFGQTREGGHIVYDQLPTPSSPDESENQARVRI

[6] = molecular target: T3, Proteasome subunit beta (Trypanosoma cruzi) (UniProt O96673); assay: Trypanosoma cruzi proteasome chymotrypsin-like activity (TcProtChymo) assay.; format: functional; set-up: scale not given: in the data most compounds retested in dose-response had high values; conditions: 9.37 µM
T3 sequence (whole entry): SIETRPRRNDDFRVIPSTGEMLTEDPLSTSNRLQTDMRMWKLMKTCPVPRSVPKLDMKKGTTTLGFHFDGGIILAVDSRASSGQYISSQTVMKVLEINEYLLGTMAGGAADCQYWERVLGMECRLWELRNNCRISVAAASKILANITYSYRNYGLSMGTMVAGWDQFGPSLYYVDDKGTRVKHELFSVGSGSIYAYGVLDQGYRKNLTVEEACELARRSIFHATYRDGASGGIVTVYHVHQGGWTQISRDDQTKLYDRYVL

Homo sapiens = species: Homo sapiens; assay: To identify inhibition of the IFN signalling (Jak-Stat) pathway via expression of an eGFP reporter gene under the control of an IFN-stimulated response element (ISRE) containing MxA promoter.; format: functional; set-up: scale not given: direction of the effect not stated beside the values; conditions: 30 µM
[7] = molecular target: T4, Tyrosyl-tRNA synthetase, putative (Trypanosoma cruzi (strain CL Brener)) (UniProt Q4DSP6); assay: Trypanosoma cruzi tyrosyl tRNA synthetase (TcYRS) _High Tyrosine SOP; format: functional; set-up: scale not given: in the data most compounds retested in dose-response had high values; conditions: 30 µM
T4 sequence (whole entry): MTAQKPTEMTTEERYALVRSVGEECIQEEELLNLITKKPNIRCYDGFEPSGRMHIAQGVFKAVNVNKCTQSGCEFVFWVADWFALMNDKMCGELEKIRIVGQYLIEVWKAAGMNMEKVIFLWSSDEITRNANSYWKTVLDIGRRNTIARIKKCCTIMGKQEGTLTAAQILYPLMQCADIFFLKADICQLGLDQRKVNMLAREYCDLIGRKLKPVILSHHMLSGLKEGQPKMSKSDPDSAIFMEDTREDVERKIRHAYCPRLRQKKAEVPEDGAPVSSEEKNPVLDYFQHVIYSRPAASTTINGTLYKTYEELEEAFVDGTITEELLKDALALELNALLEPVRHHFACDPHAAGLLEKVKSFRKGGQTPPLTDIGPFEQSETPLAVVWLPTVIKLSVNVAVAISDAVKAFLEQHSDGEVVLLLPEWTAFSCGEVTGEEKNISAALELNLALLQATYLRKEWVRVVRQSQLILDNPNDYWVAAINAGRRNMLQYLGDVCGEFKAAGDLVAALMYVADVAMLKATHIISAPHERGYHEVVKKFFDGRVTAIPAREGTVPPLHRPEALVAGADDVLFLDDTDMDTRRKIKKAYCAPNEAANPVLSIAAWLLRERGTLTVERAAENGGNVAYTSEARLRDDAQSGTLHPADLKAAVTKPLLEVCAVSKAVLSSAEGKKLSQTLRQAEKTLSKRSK

[8] = molecular target: T4, Tyrosyl-tRNA synthetase, putative (Trypanosoma cruzi (strain CL Brener)); assay: Trypanosoma cruzi tyrosyl tRNA synthetase (TcYRS) SOP; format: functional; set-up: scale not given: direction of the effect not stated beside the values; conditions: 30 µM
[9] = molecular target: Chromo domain-containing protein 1 (Saccharomyces cerevisiae (strain ATCC 204508 / S288c) (Baker's yeast)) (UniProt P32657); assay: ScCHD-1 Enzyme Inhibition Assay; format: functional; set-up: scale not given: in the data most compounds retested in dose-response had high values; conditions: 30 µM
[10] = molecular target: T5, Methionyl-tRNA synthetase, putative (Leishmania donovani (strain BPK282A1)) (UniProt E9BF75); assay: Leishmania donovani Methionine tRNA synthetase (LdMetRS):v7. Dose response assay; format: functional; set-up: conc 80 nM, time 150 minutes
T5 sequence (whole entry): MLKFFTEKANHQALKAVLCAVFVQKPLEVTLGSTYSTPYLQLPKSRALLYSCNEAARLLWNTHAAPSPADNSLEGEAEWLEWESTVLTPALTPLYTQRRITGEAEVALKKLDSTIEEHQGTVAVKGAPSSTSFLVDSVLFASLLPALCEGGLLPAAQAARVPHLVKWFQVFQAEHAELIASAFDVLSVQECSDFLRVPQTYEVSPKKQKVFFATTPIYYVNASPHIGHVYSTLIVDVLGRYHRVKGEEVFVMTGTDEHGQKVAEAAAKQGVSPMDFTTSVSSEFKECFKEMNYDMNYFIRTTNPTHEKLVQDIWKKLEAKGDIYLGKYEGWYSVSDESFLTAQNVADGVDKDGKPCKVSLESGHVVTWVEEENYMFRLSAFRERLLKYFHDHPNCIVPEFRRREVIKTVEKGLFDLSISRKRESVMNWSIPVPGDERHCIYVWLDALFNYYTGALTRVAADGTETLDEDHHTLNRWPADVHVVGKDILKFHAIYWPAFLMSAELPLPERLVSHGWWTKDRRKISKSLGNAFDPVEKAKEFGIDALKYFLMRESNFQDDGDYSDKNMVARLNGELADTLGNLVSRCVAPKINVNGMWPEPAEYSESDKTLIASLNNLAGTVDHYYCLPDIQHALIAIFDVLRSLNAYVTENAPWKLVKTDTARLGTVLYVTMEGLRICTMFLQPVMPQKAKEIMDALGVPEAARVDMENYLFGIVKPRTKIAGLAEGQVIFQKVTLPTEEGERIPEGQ

Sequence of Sialic acid-binding Ig-like lectin 9 (Homo sapiens) (Q9Y336 whole entry): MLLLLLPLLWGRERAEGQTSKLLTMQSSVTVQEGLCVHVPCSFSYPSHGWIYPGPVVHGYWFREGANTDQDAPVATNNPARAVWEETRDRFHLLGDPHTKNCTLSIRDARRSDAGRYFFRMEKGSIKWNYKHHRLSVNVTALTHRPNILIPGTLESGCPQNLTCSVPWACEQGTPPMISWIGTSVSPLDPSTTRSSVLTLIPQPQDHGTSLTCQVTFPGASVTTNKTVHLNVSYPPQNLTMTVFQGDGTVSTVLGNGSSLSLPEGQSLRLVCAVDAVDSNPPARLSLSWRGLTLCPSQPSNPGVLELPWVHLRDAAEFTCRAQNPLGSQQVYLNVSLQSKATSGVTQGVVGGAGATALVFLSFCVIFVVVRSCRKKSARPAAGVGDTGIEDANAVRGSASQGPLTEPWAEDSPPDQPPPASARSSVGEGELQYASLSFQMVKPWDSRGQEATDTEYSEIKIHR
Sequence of Protein translocase subunit SecA (Escherichia coli (strain K12)) (P10408 whole entry): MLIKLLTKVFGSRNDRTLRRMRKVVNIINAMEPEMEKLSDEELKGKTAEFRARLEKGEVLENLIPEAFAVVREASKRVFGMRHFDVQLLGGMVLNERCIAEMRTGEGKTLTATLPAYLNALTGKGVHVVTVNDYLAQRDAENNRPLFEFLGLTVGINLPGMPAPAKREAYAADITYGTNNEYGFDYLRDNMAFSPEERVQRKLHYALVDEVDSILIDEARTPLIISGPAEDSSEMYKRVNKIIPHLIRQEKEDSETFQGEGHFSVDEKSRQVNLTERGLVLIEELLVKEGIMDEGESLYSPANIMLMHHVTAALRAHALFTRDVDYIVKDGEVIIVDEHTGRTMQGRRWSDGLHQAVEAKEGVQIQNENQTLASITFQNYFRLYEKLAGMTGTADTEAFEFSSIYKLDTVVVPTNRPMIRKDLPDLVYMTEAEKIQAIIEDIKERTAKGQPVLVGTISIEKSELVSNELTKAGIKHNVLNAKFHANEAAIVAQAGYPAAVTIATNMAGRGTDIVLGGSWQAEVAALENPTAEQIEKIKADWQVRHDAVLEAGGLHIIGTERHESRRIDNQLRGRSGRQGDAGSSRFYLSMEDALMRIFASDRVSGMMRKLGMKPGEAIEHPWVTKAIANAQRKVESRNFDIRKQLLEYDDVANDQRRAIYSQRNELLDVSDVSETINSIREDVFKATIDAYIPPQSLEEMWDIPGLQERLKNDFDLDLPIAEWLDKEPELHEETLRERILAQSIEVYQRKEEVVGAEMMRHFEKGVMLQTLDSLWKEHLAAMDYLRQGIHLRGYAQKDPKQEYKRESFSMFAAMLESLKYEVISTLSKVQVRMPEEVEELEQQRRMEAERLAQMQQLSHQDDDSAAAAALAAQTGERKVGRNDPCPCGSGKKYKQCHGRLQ
Sequence of Chromo domain-containing protein 1 (Saccharomyces cerevisiae (strain ATCC 204508 / S288c) (Baker's yeast)) (P32657 whole entry, the tested form may be a part): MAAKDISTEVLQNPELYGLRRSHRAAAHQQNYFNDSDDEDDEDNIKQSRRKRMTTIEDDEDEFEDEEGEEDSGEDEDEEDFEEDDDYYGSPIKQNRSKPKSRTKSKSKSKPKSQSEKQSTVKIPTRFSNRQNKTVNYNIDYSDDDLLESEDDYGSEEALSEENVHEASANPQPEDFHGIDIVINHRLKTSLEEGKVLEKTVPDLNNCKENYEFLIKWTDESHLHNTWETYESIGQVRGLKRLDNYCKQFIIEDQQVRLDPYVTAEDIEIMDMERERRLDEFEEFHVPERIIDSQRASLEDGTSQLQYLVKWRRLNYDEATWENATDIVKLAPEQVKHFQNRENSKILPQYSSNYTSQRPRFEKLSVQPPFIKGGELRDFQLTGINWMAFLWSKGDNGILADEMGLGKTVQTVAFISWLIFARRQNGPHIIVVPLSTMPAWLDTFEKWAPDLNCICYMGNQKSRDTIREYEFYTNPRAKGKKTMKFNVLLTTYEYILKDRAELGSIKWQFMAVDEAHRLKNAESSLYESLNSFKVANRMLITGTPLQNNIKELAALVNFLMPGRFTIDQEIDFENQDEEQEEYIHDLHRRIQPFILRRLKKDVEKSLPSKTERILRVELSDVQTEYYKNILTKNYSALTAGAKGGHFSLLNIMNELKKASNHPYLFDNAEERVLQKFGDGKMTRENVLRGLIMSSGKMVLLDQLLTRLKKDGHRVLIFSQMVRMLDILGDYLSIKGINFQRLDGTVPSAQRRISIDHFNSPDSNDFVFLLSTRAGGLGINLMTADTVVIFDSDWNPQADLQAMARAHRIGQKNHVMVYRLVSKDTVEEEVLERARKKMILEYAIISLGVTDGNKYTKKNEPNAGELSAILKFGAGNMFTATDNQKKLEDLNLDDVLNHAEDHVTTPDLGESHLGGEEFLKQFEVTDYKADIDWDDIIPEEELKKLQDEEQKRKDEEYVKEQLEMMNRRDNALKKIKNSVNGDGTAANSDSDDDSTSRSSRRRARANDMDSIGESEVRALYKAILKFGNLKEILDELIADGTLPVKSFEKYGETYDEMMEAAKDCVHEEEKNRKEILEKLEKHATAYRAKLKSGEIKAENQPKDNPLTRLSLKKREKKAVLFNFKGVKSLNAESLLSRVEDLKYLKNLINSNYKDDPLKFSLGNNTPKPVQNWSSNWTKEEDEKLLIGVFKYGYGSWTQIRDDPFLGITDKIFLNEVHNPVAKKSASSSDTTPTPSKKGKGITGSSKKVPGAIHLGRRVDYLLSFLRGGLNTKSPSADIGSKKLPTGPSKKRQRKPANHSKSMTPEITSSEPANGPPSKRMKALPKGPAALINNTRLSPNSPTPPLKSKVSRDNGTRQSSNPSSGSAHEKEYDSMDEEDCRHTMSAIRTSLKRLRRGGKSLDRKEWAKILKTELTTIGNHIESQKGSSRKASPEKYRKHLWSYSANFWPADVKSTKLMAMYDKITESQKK

SMILES	Percent Effect [1]	Percent Effect [2]	Percent Effect [3]	Percent Effect [4]	Percent Effect (Trypanosoma cruzi)	Percent Effect ([5]; 30 µM)	Percent Effect ([5]; 33.3 µM)	Percent Effect [6]	Percent Effect (Homo sapiens)	Percent Effect [7]	Percent Effect [8]	Percent Effect [9]	PXC50 ([10]; MAX_EFFECT 12.82660333)	PXC50 ([10]; MAX_EFFECT 19.54225352)
Cn1cc(CN2C[C@@H]3COC[C@]3(C(=O)NCc3ccccn3)C2)cn1	-3.43%	5.33%	0.406%	6.2%	0.772%	-0.54%	-54.3%	4.62%	-8.11%	2.08%	2.5%	-5.35%	–	–
Cc1ccccc1C1(CNc2nnc(C)c(C)c2C#N)CCOCC1	-3.65%	0%	-11.2%	2.86%	-0.193%	–	-0.952%	9.31%	19.4%	2.65%	0%	-3.83%	< 4	< 4
CCn1c(Nc2ccccc2OC)nc2c(C)nn(C)c2c1=O	-1.82%	6.67%	3.08%	-2.73%	-6.88%	-9.19%	-4.4%	16.3%	10.6%	8.47%	10.3%	-10.1%	–	–
CC1=Nc2c(c(=O)[nH]n2C2CCCC2)C(c2cccc(O)c2)S1 (stereo unspecified)	-2.38%	-1.33%	11.5%	2.03%	1.38%	-1.62%	-1.23%	11.3%	36.2%	14.8%	20.5%	0.661%	–	–
CN(C)C(=O)CNC(=O)c1cc(Br)c2c(c1)OCCO2	-5.71%	8%	-2.43%	7.31%	4.58%	4.87%	1.56%	21.6%	-10.2%	7.1%	18.5%	-4.33%	–	–
